Assay outcomes deposited in PubChem BioAssay by National Center for Advancing Translational Sciences (NCATS).
miR-21 act – qHTS Assay for Modulators of miRNAs and/orActivators of miR-21; HeLa miR-21 FLuc reporter, luciferase, 48 h; Potency, µM (doses to about 38.3 µM), for inactives: top-dose activity change, positive = activation, usual class: activators; 340,000 tested, under 10 active; AID 2288, 2010;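 also: % of control where 0% means no effect; miR-21 action dims this reporter so a rising signal means less miR-21 action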
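HeLa cells endogenously expressing miR-21, stably carrying CMV-driven firefly luciferase with a downstream miR-21 binding site, 2000 cells/well. Titrations up to approximately 40 uM, 48 hours; luciferase luminescence read.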
ClpP mod – qHTS Assay for Activators of ClpP; ATP-dependent Clp protease proteolytic subunit (Bacillus subtilis (strain 168)), P80244; purified B. subtilis ClpP, FRET peptide cleavage, 20 min; Potency, µM (top dose mostly 57.5 µM), without a hit: at the highest dose activity change, negative = active; AID 651965, 2013; 1.9% of 340,000 active; active = well fitted falling curve with a large enough effect; inconclusive = small, poorly fitted or top-dose-only effect; inactive = no such curve, though single readings can be large or run the other way; also: potency is read from the fitted curve at half-maximal effect; the source files actives as falling curves though it sought activators and does not explain the sign; nearly all actives have a fitted effect of over 65% in size
Target sequence (P80244 whole entry, looked up): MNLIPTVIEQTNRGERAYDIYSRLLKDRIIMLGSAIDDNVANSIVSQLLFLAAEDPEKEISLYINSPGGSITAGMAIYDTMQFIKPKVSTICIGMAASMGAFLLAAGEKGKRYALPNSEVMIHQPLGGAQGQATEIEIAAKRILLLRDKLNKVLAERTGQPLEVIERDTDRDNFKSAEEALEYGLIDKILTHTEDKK
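FRET quenching reversal measured ClpP activation: 10 microg/mL B. subtilis ClpP at pH 8 with the FRET-FV decapeptide, read at 430 nm after 320 nm excitation. The 20-min minus 0-min signal was scaled between DMSO/no-enzyme wells and ADEP (5.8 microM final).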
Nrf2 inh – Nrf2 qHTS screen for inhibitors. 2.1% of 360,000 active. A549 ARE-Fluc reporter, luciferase luminescence, 18-24 h. Potency, µM (series often up to 46 µM), for inactives: at the top dose activity change, negative = inhibition, usual class: inhibitors. AID 504444, 2011; also: potency is read from the fitted curve at half-maximal effect; % is scaled to controls: 0 for no effect and ±100 for the full control effect; nearly all actives have a fitted effect of over 60% in size
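Quantitative HTS in A549 cells stably bearing an antioxidant response element-firefly luciferase construct. Inhibition of Nrf2-driven transcription was scored by luminescence after 18-24 h of compound exposure at 37 °C.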
A549 tox-1 – Nrf2 qHTS screen for inhibitors: counterscreen for cytotoxicity. A549 ARE-Fluc cells, CellTiter-Fluor viability, 18-24 h. Potency, µM (titrated, usually from 46 µM), without a hit: at the top dose activity change, negative = cytotoxicity, actives largely listed as inhibitors. AID 504648, 2011. 0.16% of 390,000 active; also: potency is read from the fitted curve at half-maximal effect; % is scaled to controls: 0 for no effect and ±100 for the full control effect
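A549 ARE-Fluc cells in 5% FBS OPTI-MEM, 5000 cells/well, rested 2 h then exposed to compounds in concentration-response for 18-24 h at 37 °C. Viability by CellTiter-Fluor fluorescence (Ex 405/Em 525) after 30 min; luciferase luminescence (BugLite, 15 min, RT) read afterwards.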
IL2 activator – qHTS of IL-2 Activators; IL-2 activation reporter assay, cell-based qHTS; stimulated with anti-CD3/CD4/CD28 beads; in transgenic mouse T cells; 0.065% of 360,000 active; activation, % (series mostly up to about 46 µM); in the data active = activation above about 50%; inconclusive = mostly about 30% to 49%; also: 0% is about no effect
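Quantitative HTS in unstimulated transgenic mouse T cells, with memory T cells as non-tolerant control and PMA/ionomycin as tolerance-bypass control. Compound pretreatment lasted 60 minutes before 18 h bead stimulation; EGFP/DsRed fluorescence read.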
Nrf2 activator – qHTS of Nrf2 Activators; AREc32 ARE-luciferase reporter (MCF7-derived line), luminescence, 24 h; Potency, µM (series often up to 46.1 µM), inactives show top-dose activation, most hits filed as activators; 0.31% of 410,000 active; AID 624171, 2012; also: potency is read from the fitted curve at half-maximal effect; % of control where 0% means no effect; nearly all actives have a fitted effect of over 65% in size
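AREc32_Fluc, 1000 cells/well, OPTI-MEM + 5% FBS, o/n 37 deg C 5% CO2; 23 nL cpd by pin tool, 24 hr; Steady-Glo 30 min RT, luminescence.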
FLuc counter 3 – Nrf2 qHTS screen for inhibitors: Purified Fluc Biochemical Counterscreen for Hit Validation; shares compounds with Nrf2 inh; purified firefly luciferase, luminescence inhibition; Potency, µM (titrated, usually from 57.5 µM), for the others: at the top dose activity change, negative = inhibition, actives largely listed as inhibitors; 4% of 1,400 active; AID 720522, 2013; also: potency is read from the fitted curve at half-maximal effect; % is scaled to controls: 0 for no effect and ±100 for the full control effect; nearly all actives have a fitted effect of over 65% in size
Target sequence (P08659 whole entry, looked up): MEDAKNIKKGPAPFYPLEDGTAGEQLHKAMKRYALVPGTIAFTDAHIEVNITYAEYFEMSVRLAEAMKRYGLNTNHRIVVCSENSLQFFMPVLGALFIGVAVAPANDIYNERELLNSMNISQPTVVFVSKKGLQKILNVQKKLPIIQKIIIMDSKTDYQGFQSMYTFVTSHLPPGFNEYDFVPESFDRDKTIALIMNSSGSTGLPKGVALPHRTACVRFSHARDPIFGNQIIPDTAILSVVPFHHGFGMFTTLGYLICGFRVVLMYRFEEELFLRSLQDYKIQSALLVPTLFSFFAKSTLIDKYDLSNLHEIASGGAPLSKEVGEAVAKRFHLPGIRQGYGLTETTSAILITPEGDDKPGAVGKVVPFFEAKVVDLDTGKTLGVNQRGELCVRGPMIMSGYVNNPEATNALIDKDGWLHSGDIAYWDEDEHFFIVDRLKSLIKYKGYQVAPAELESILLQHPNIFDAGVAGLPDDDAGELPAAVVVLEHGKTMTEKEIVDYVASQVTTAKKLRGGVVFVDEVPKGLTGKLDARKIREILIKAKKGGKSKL
A549 tox-2 – Nrf2 qHTS screen for inhibitors: A549 ARE-Fluc Cytotoxicity Counterscreen for Hit Validation | 2% of 1,400 active | shares compounds with Nrf2 inh | Potency, µM (titrated, usually from 46.1 µM), for inactives: at the top dose activity change, negative = cytotoxicity, usual class: inhibitors | A549 ARE-Fluc cells, cytotoxicity counterscreen;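 also: potency is read from the fitted curve at half-maximal effect; cells exposed to compounds for 18 to 24 hours; % is scaled to controls: 0 for no effect and ±100 for the full control effect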
Nrf2 ARE inh – Nrf2 qHTS screen for inhibitors: Nrf2 A549 ARE-Fluc Confirmation Assay for Hit Validation; shares compounds with Nrf2 inh; A549 ARE-firefly luciferase reporter, luminescence; Potency, µM (series often up to 46.1 µM), without a hit: at the top dose activity change, negative = inhibition, most hits filed as inhibitors; 74% of 1,400 active; AID 720524, 2013; also: potency is read from the fitted curve at half-maximal effect; % is scaled to controls: 0 for no effect and ±100 for the full control effect; nearly all actives have a fitted effect of over 65% in size
An asterisk follows results filed as active; ? = inconclusive; nt = not tested or not shown; ! = repeats disagree. The list is not random: actives were taken first. Their share in the collection is about 3.7%. Unless noted, calls follow the shape of the dose curve; as a rule, active = well fitted curve in the direction sought with a large enough effect; inconclusive = small, poorly fitted or top-dose-only effect, or another doubt; inactive = no such curve, though single readings can be large; an effect the other way counts as inactive or inconclusive.

SMILES	miR-21 act	ClpP mod	Nrf2 inh	A549 tox-1	IL2 activator	Nrf2 activator	FLuc counter 3	A549 tox-2	Nrf2 ARE inh
COc1ccc(C2Nc3ccccc3C(=O)N2Cc2cccnc2)cc1COc1ccc(NC(C)=O)cc1 (stereo unspecified)	nt	nt	?	-6%	nt	nt	nt	nt	nt
COc1cccc(CN(C)C(=O)c2cccc(S(=O)(=O)N3CCN(c4ccccc4)CC3)c2)c1OC	nt	-2%	7.3µM*	?	0	0%	0%	?	0.12µM*
Cc1cc2c(s1)c1cnn(Cc3ccc(SC(F)(F)F)cc3)c(=O)c1n2C	nt	nt	5%	-1%	nt	nt	nt	nt	nt
Cc1cc(Oc2ccccc2)nc(C#N)n1	nt	-2%	nt	nt	nt	nt	nt	nt	nt
COc1cccc(CN(C)C(=O)c2cccc(S(=O)(=O)NCc3ccccc3)c2)c1OC	nt	-2%	7.3µM*	-11%	-1	2%	0%	-3%	-3%
O=S(=O)(c1ccc2c(c1)OCCO2)C1CCN(S(=O)(=O)c2c(F)cccc2F)CC1	nt	nt	14%	-3%	nt	nt	nt	nt	nt
COc1cc2c(NC3CCN(C)CC3)nc(N3CCN(C)CC3)nc2cc1OCCCN(C)C	nt	4%	nt	nt	nt	nt	nt	nt	nt
CC(=O)c1cccc(NS(=O)(=O)c2cc(-c3onc(C)c3C)ccc2C)c1	20%	-4%	8.2µM*	-16%	nt	5%	3%	-13%	5.8µM*
CCCCCCCC(=O)OCC(=O)[C@@]1(O)CC[C@H]2[C@@H]3CCC4=CC(=O)CC[C@]4(C)[C@H]3[C@@H](O)C[C@@]21C	-32%	0%	0.46µM*	-1%	0	-1%	3%	-5%	0.33µM*
Cc1ccccc1OCC(=O)N/N=C/c1ccc([N+](=O)[O-])o1	?	-2%	?	-17%	0	14%	nt	nt	nt
CCOC(=O)N1CCN(Cc2c(O)ccc3ccccc23)CC1	2%	nt	6%	0%	0	17%	nt	nt	nt
CC1(C)CC(N2CCCC2)=CC(=[N+]2CCCCC2)C1	?	0%	4.1µM*	-14%	-2	0%	1%	-5%	5.2µM*
CO[C@H]1/C=C/O[C@@]2(C)Oc3c(C)c(O)c4c(O)c(c(C=NN5CCN(C)CC5)c(O)c4c3C2=O)NC(=O)/C(C)=C\C=C\[C@H](C)[C@H](O)[C@@H](C)[C@@H](O)[C@@H](C)[C@H](OC(C)=O)[C@@H]1C	nt	-1%	4.1µM*	?	1	0%	-10%	?	4.6µM*
CCN(CC)c1ccc(Nc2nc(N3CCOCC3)c3ccccc3n2)cc1	29%	-3%	6.5µM*	?	-2	3%	?	-11%	12µM*
COc1ccc(OC)c(NC(=O)c2cc(C3CC3)nc3c2c(C)nn3-c2ccc(C)cc2)c1	0%	?	-19%	4%	nt	-1%	nt	nt	nt
CCn1ncc(/C=C/C(=O)Nc2c(C)nn(Cc3ccc(Cl)cc3Cl)c2C)c1C	19%	-1%	5.8µM*	?	-2	8%	-10%	-23%	nt
CC(C)(C)c1nc(N2CCN(C(=O)c3ccco3)CC2)c2nnn(Cc3ccccc3)c2n1	-5%	?	8.2µM*	?	-1	0%	1%	?	1.3µM*
CC(=O)OCC(=O)C1(O)CCC2C3CCC4=CC(=O)CCC4(C)C3C(O)CC21C (stereo unspecified)	nt	0%	0.15µM*	-1%	-1	0%	3%	-7%	0.18µM*
Cc1c(C(=O)NCc2ccccc2Cl)sc2nc3n(c(=O)c12)CCCCC3	-10%	-12%	4.6µM*	-13%	nt	5%	-26%	-1%	-11%
COc1ccc(-c2cc(C(=O)N3CCCCCC3)c3ccccc3n2)cc1OC	nt	-19%	nt	nt	-1	3%	nt	nt	nt
CC1(C)CC(N2CCCC2)=CC(=[N+]2CCCC2)C1	?	-3%	2.1µM*	-15%	-4	-1%	0%	-13%	5.2µM*
Fc1ccc(Nc2nc3nonc3nc2Nc2cccc(C(F)(F)F)c2)cc1	?	-1%	1.5µM*	8.2µM*	nt	-5%	-23%	5.8µM*	1µM*
Nc1nc(NCc2ccccc2)nc(NCc2ccccc2)c1[N+](=O)[O-]	-12%	-1%	-12%	-2%	-1	0%	nt	nt	nt
Cc1ccc(NC(=O)Cn2ccn(Cc3ccc(Cl)cc3)c(=O)c2=O)cc1C	-2%	5%	23%	-1%	nt	1%	nt	nt	nt
Cc1ccc(C(=O)NNC(=O)CCCN2C(=O)/C(=C/c3ccccc3Cl)SC2=S)cc1	?	-1%	9.2µM*	?	-1	-1%	?	-4%	?
SMILES	miR-21 act	ClpP mod	Nrf2 inh	A549 tox-1	IL2 activator	Nrf2 activator	FLuc counter 3	A549 tox-2	Nrf2 ARE inh
Cc1cc(C)c(CN2CCN(C(=O)Cn3cnc4c(OCc5ccccc5)ncnc43)CC2)c(C)c1	nt	-3%	3.7µM*	-14%	-1	1%	2%	-11%	6.5µM*
CC[N+](C)(C(=O)O)/C(=C\c1ccccc1)c1ccnc2ccccc12 (stereo unspecified)	nt	1%	nt	nt	nt	nt	nt	nt	nt
Nc1ccccc1SCCS(=O)(=O)c1ccc(Cl)cc1	-4%	0%	6%	0%	0	-1%	nt	nt	nt
CC1(C)Cc2c(C#N)c(N3CCN(C(=O)c4ccco4)CC3)nc(-c3ccco3)c2CS1	-6%	?	?	-5%	-4	2%	nt	nt	nt
CN1C(=O)/C(=C\c2ccc(OC(=O)c3ccco3)cc2)SC1=S	9%	-11%	1%	-3%	8	3%	nt	nt	nt
O=C(Cc1coc2cc3c(cc12)CCC3)NC1CCCCCCC1	-17%	1%	8%	10%	1	8%	nt	nt	nt
CC1(C)CC2CC(C)(CN2C(=O)COC(=O)c2ccccc2C(F)(F)F)C1 (stereo unspecified)	nt	1%	3.7µM*	-14%	2	0%	0%	-1%	-24%
O=C(NCc1ccccc1)c1ccc(CNS(=O)(=O)c2ccc(Br)cc2)cc1	3%	-1%	10%	11%	nt	-1%	nt	nt	nt
CC12Cc3ccc4ccccc4c3C=C1C[N+](C)(C)C2 (stereo unspecified)	7%	-1%	1.3µM*	-19%	0	-1%	0%	-7%	18µM*
CCOC(=O)c1cnc2ccc(OCC)cc2c1NCCc1ccc(OC)c(OC)c1	-5%	4%	3.7µM*	-17%	nt	-2%	-16%	?	13µM*
